The campaign covered roughly 5,500 compounds. About 2,000 (36%) were called active. Roughly 18% stayed inconclusive and do not appear here. Cut-off read from the data, not from the text of the source: active = normalized growth mostly below about 0.91 (no sharp cut-off); inconclusive = no clear call, values can overlap the other calls; inactive = mostly above about 0.92. The list shows a part of the results.
Experiment: chemical genetic growth profiling, strain panel (AID 1159580);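 note: tested at 20 µM; growth read once vehicle control cultures reached saturation at 30 °C; 1 = growth at the plate median or of vehicle wells; lower values mean less growth of the strain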
Conditions: S. cerevisiae deletion strains, growth OD
[1] = locus YAL021C, strain ccr4, hits give low values
[2] = locus YAL026C, strain drs2, hits give low values
[3] = locus YAL030W, strain snc1, hits give low values
[4] = locus YBL061C, strain skt5, hits give low values
[5] = locus YBR009C, strain hhf1, hits give low values
[6] = locus YBR023C, strain chs3, hits give low values
[7] = locus YBR171W, strain sec66, hits give low values
[8] = locus YBR231C, strain swc5, hits give low values
[9] = locus YBR279W, strain paf1, hits give low values
[10] = locus YCL011C, strain gbp2, hits give low values
[11] = locus YCL016C, strain dcc1, hits give low values
[12] = locus YCL069W, strain vba3, hits give low values
[13] = locus YCR088W, strain abp1, hits give low values
[14] = locus YDL005C, strain med2, hits give low values
[15] = locus YDL040C, strain nat1, hits give low values
[16] = locus YDR001C, strain nth1, hits give low values
[17] = locus YDR069C, strain doa4, hits give low values
[18] = locus YDR137W, strain rgp1, hits give low values
[19] = locus YDR159W, strain sac3, hits give low values
[20] = locus YDR297W, strain sur2, hits give low values
[21] = locus YDR334W, strain swr1, hits give low values
[22] = locus YDR335W, strain msn5, hits give low values
[23] = locus YDR392W, strain spt3, hits give low values
[24] = locus YEL003W, strain gim4, hits give low values
[25] = locus YEL037C, strain rad23, hits give low values
[26] = locus YEL061C, strain CIN8 (second series), hits give low values
[27] = locus YER015W, strain faa2, hits give low values
[28] = locus YER016W, strain bim1, hits give low values
[29] = locus YER111C, strain swi4, hits give low values
[30] = locus YER155C, strain BEM2 (second series), hits give low values
[31] = locus YFR010W, strain ubp6, hits give low values
[32] = locus YGL167C, strain pmr1, hits give low values
[33] = locus YGL173C, strain kem1, hits give low values
[34] = locus YGL227W, strain vid30, hits give low values
[35] = locus YGL240W, strain doc1, hits give low values
[36] = locus YGL253W, strain hxk2, hits give low values
[37] = locus YHR013C, strain ard1, hits give low values
[38] = locus YHR027C, strain rpn1, hits give low values
[39] = locus YHR030C, strain SLT2, hits give low values
[40] = locus YHR079C, strain IRE1, hits give low values
[41] = locus YHR142W, strain chs7, hits give low values
[42] = locus YJL092W, strain hpr5, hits give low values
[43] = locus YJL095W, strain BCK1 (second series), hits give low values
[44] = locus YJL095W, strain BCK1, hits give low values
[45] = locus YJL115W, strain asf1, hits give low values
[46] = locus YJL129C, strain trk1, hits give low values
[47] = locus YJL154C, strain vps35, hits give low values
[48] = locus YJL164C, strain tpk1, hits give low values
[49] = locus YJL166W, strain qcr8, hits give low values
[50] = locus YJR066W, strain TOR1, hits give low values
[51] = locus YKL160W, strain elf1, hits give low values
[52] = locus YKR026C, strain gcn3, hits give low values
[53] = locus YKR091W, strain srl3, hits give low values
[54] = locus YLL001W, strain dnm1, hits give low values
[55] = locus YLL026W, hits give low values
[56] = locus YLL041C, strain sdh2, hits give low values
[57] = locus YLR113W, strain HOG1, hits give low values
[58] = locus YLR221C, strain rsa3, hits give low values
[59] = locus YLR258W, strain gsy2, hits give low values
[60] = locus YLR262C, strain YPT6 (second series), hits give low values
[61] = locus YLR320W, strain mms22, hits give low values
[62] = locus YLR342W, strain FKS1, hits give low values
[63] = locus YLR357W, strain rsc2, hits give low values
[64] = locus YLR370C, strain arc18, hits give low values
[65] = locus YLR384C, strain iki3, hits give low values
[66] = locus YML120C, strain ndi1, hits give low values
[67] = locus YMR058W, strain fet3, hits give low values
[68] = locus YMR125W, strain sto1, hits give low values
[69] = locus YMR129W, hits give low values
[70] = locus YMR205C, strain PFK2, hits give low values
[71] = locus YMR231W, strain pep5, hits give low values
[72] = locus YNL071W, strain lat1, hits give low values
[73] = locus YNL183C, strain NPR1, hits give low values
[74] = locus YNL209W, strain ssb2, hits give low values
[75] = locus YNL248C, strain rpa49, hits give low values
[76] = locus YNL322C, strain KRE1 (second series), hits give low values
[77] = locus YNR049C, strain mso1, hits give low values
[78] = locus YOR001W, strain rrp6, hits give low values
[79] = locus YOR070C, strain gyp1, hits give low values
[80] = locus YOR080W, strain dia2, hits give low values
[81] = locus YOR083W, strain WHI5, hits give low values
[82] = locus YOR106W, strain vam3, hits give low values
[83] = locus YOR231W, strain MKK1, hits give low values
[84] = locus YOR265W, strain rbl2, hits give low values
[85] = locus YOR270C, strain vph1, hits give low values
[86] = locus YOR290C, strain snf2, hits give low values
[87] = locus YPL051W, strain arl3, hits give low values
[88] = locus YPL078C, strain atp4, hits give low values
[89] = locus YPL106C, strain sse1, hits give low values
[90] = locus YPL240C, strain hsp82, hits give low values
[91] = locus YPL256C, strain CLN2, hits give low values

Measured: normalized growth

c1ccc2c(Cc3c[nH]c4ccccc34)c[nH]c2c1
inactive: [14] 0.939 | [17] 1 | [32] 0.958 | [63] 0.876 | [89] 1
active: [1] 0.848 | [2] 0.263 | [3] 0.785 | [4] 0.51 | [5] 0.341 | [6] 0.523 | [7] 0.515 | [8] 0.501 | [9] 0.496 | [10] 0.319 | [11] 0.543 | [12] 0.364 | [13] 0.632 | [15] 0.784 | [16] 0.824 | [18] 0.331 | [19] 0.547 | locus YDR195W, strain ref2 1.24 [resistant] | [20] 0.704 | [21] 0.459 | [22] 0.501 | [23] 0.11 | [24] 0.282 | [25] 0.779 | [26] 0.413 | [27] 0.443 | [28] 0.681 | [29] 0.455 | [30] 0.147 | [31] 0.836 | [33] 0.765 | [34] 0.154 | [35] 0.68 | [36] 0.348 | [37] 0.617 | [38] 0.615 | [39] 0.428 | [40] 0.531 | [41] 0.202 | [42] 0.635 | [43] 0.47 | [44] 0.528 | [45] 0.811 | [46] 0.518 | [47] 0.794 | [48] 0.429 | [49] 0.356 | [50] 0.54 | [51] 0.388 | [52] 0.763 | [53] 0.802 | [54] 0.421 | [55] 0.469 | [56] 0.758 | locus YLR027C, strain aat2, hits give low values 0.446 | [57] 0.648 | [58] 0.343 | [59] 0.722 | [60] 0.348 | [61] 0.235 | [62] 0.518 | [64] 0.57 | [65] 0.829 | [66] 0.324 | [67] 0.322 | [68] 0.469 | [69] 0.647 | [70] 0.506 | [71] 0.249 | [72] 0.106 | [73] 0.593 | [74] 0.644 | [75] 0.629 | [76] 0.73 | [77] 0.674 | [78] 0.531 | [79] 0.379 | [80] 0.772 | [81] 0.419 | [82] 0.43 | [83] 0.511 | [84] 0.534 | [85] 0.338 | [86] 0.219 | [87] 0.264 | [88] 0.363 | [90] 0.63 | [91] 0.652

OCc1c[nH]c2ccccc12
inactive: [1] 0.949 | [2] 0.991 | [3] 0.979 | [4] 0.969 | [5] 0.926 | [6] 0.955 | [7] 0.977 | [8] 0.953 | [9] 0.956 | [11] 0.957 | locus YCL061C, strain MRC1, hits give low values 1.01 | [12] 0.976 | [13] 0.971 | [14] 0.989 | [15] 0.981 | [16] 0.99 | [17] 0.974 | [19] 0.88 | locus YDR195W, strain ref2 1 | [20] 0.956 | [21] 1 | [22] 0.984 | [23] 0.856 | [25] 0.978 | [26] 0.975 | [27] 0.943 | [28] 0.977 | [29] 0.992 | [30] 0.966 | [31] 0.984 | [32] 0.978 | [33] 0.96 | [34] 0.983 | [35] 0.911 | [36] 0.98 | [37] 0.955 | [38] 0.96 | [39] 1.02 | [40] 1.05 | [41] 0.948 | [42] 0.979 | [43] 0.944 | [44] 0.979 | [45] 0.981 | [46] 0.879 | [47] 0.987 | locus YJL187C, strain SWE1, hits give low values 0.958 | [50] 0.961 | [51] 0.907 | [52] 0.998 | [53] 0.99 | [54] 1 | [55] 0.976 | [56] 0.979 | [57] 1 | [59] 0.939 | [63] 0.977 | [64] 0.982 | [65] 0.976 | [67] 0.991 | [68] 0.974 | [69] 1 | [71] 0.968 | [73] 0.931 | [74] 0.969 | [75] 0.997 | [76] 0.996 | [77] 0.99 | [79] 0.93 | [80] 1 | [81] 0.987 | [83] 1.04 | [84] 0.972 | [85] 0.974 | [86] 0.963 | [88] 0.983 | [89] 0.952 | [91] 1.08
active: [10] 0.815 | [18] 0.741 | [24] 0.8 | [48] 0.895 | [49] 0.779 | [58] 0.862 | [60] 0.663 | [61] 0.742 | [62] 0.905 | [66] 0.902 | [70] 0.849 | [72] 0.622 | [78] 0.854 | [82] 0.702 | [87] 0.791 | [90] 0.914

CC(=O)NCCc1c[nH]c2ccccc12
inactive: locus YAL013W, strain DEP1, hits give low values 1 | locus YAL040C, strain CLN3, hits give low values 1.01 | locus YCL061C, strain MRC1 (second series), hits give low values 1 | locus YDR150W, strain NUM1, hits give low values 1 | locus YER002W, strain NOP16, hits give low values 1 | locus YJR075W, strain HOC1, hits give low values 1 | locus YNL175C, strain NOP13, hits give low values 1.01 | locus YNL197C, strain WHI3, hits give low values 1 | locus YNL224C, strain SQS1, hits give low values 1.01 | locus YOR083W, strain WHI5 (second series), hits give low values 1.02 | locus YPL055C, strain LGE1, hits give low values 1

— PubChem BioAssay AID1159580 (chemical genetic matrix, 2015)
